Assay [1] can be described thus: AP1 Signaling Pathway (AID 357).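 Note: ME-180 reporter cells stimulated with EGF at its EC50 level; % is set by controls: 0 for no effect and ±100 for the full control effect.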 Particulars: ME-180 AP-1-bla reporter, EGF-induced, beta-lactamase ratio, 5 h. Put shortly:
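Cells are seeded overnight, exposed to compound titrations and an EC50 level of EGF for 5 hours at 37 °C, then loaded with CCF4 dye for 2.5 hours. Beta-lactamase activity under the AP-1 element is read as a blue/green ratio.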

For assay [2], the target named is Cytochrome P450 1A2 (Homo sapiens) (UniProt P05177). Kind of assay: p450-cyp1a2 (AID 410; calls by dose curve; note: potency is the fitted concentration of half-maximal effect). The settings on record: recombinant CYP1A2, luciferin-ME demethylation, luminescence; series mostly up to 57 µM. Put shortly: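 O-Demethylation of luciferin 6' methyl ether by human CYP1A2 is monitored as luciferase luminescence. Substrate sits at Km (100uM); enzyme is 20nM. Values are scaled to 57 uM furafylline as maximal inhibition.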
Cytochrome P450 1A2 (Homo sapiens), sequence (P05177 whole entry, looked up): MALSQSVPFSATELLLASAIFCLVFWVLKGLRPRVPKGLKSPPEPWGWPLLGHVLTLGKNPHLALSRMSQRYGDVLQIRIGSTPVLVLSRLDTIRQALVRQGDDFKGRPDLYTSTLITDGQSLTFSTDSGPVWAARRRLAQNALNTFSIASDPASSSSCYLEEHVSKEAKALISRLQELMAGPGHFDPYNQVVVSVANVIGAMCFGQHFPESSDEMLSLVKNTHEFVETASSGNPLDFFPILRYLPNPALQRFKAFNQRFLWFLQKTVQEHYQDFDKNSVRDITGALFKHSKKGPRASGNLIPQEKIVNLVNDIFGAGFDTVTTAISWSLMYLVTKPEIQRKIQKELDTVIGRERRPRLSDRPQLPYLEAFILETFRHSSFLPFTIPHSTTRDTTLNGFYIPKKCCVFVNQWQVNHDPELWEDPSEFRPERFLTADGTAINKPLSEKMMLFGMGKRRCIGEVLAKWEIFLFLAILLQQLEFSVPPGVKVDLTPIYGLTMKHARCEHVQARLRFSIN

The nature of assay [3]: NFAT Signaling Pathway (AID 444).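 Note: carbachol stimulus at about its EC50 of 1 µM final; % is set by controls: 0 for no effect and ±100 for the full control effect.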 The settings on record: Jurkat NFAT-bla M1, carbachol, beta-lactamase ratio, 5 h. In outline:
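Jurkat cells carrying an NFAT-driven β-lactamase reporter and co-transfected muscarinic M1 receptor were treated with compound plus carbachol (1 uM final, an EC50 level) for 5 h at 37 °C. CCF4 loading followed for 1 h at RT; 460/530 nm ratio gave %activity.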

The nature of assay [4]: Stat Signaling Pathway (AID 446).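 Note: ME-180 cervical cancer cells given 40 pM IL-6 alongside compound; SIE-controlled beta-lactamase reporter measured as 460/530 nm FRET emission ratio; % is set by controls: 0 for no effect and ±100 for the full control effect.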 The settings on record: ME-180 (cervical carcinoma) SIE beta-lactamase reporter, IL-6 stimulated, 5 h. In outline: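 Normalization used AC90 stimulation (300 pM IL-6) and AC90 inhibition (125 nM pan-JAK inhibitor at 40 pM IL-6). The underlying signal is SIE-driven beta-lactamase in ME-180 cells after 5 h IL-6 exposure with compound.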
In assay [5] the target is Glucocorticoid receptor (Homo sapiens) (UniProt P04150). Kind of assay: GR-GFP Redistribution (AID 450;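 active = compounds whose dose series gives a full or clear partial fitted curve of increased nuclear translocation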; note: potency is the fitted concentration of half-maximal effect). Particulars: U2OS GR-GFP nuclear translocation, laser cytometry, 2 h.
Glucocorticoid receptor (Homo sapiens), sequence (P04150 whole entry, looked up): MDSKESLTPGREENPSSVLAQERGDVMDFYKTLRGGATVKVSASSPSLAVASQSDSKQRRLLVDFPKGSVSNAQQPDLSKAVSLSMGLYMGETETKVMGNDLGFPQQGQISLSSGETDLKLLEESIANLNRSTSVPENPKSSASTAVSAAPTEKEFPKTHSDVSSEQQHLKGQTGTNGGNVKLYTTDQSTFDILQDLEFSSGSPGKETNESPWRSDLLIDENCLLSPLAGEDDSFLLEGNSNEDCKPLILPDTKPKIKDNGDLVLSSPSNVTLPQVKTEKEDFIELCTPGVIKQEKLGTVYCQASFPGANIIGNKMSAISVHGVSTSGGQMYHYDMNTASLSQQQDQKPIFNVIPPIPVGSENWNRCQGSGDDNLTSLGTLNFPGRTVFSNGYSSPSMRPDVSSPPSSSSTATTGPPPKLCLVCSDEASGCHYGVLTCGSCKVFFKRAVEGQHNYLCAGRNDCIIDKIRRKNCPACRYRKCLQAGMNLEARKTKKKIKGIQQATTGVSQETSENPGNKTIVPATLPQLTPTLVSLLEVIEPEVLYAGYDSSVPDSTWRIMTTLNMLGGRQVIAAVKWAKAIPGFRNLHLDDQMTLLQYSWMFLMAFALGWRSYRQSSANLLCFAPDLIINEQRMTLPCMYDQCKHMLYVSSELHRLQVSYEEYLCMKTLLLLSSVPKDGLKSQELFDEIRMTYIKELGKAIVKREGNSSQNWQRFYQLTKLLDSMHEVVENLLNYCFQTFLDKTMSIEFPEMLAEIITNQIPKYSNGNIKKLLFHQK
Assay [6] shares this target. Kind of assay: GR-EFC Redistribution (AID 451; calls by dose curve; note: potency is the fitted concentration of half-maximal effect). The settings on record: CHO-K1 GR-EFC translocation, beta-gal luminescence, 2 h. Put shortly:
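CHO-K1 cells stably expressing nuclear-localized β-gal enzyme acceptor and GR fused C-terminally to the enzyme donor fragment; ligand-driven nuclear translocation restores β-gal by complementation. Compounds titrated up to 46 uM final, 2 h at 37 °C; luminescence read.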

Assay [7] has as its target Mitogen-activated protein kinase 10 (Mus musculus) (UniProt Q61831). In words: JNK3 AlphaScreen Assay (AID 530).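 Note: kinase came from lysate of stimulated human HepG2 cells; % is set by controls: 0 for no effect and ±100 for the full control effect.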 Particulars: JNK3 lysate, c-Jun phosphorylation; series mostly up to 57.1 µM. Put shortly: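 Phosphorylation of biotinylated GST-cJun(1-79) at Ser73 is measured by AlphaScreen proximity luminescence. Enzyme is JNK3 in HepG2 lysates activated with interleukin-1beta and tumor necrosis factor alpha; ATP is 10 uM final.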

For assay [8], the target named is 3',5'-cyclic-AMP phosphodiesterase 4B (Homo sapiens) (UniProt Q07343). In words: qHTS Assay for Inhibitors of PDE-IV (AID 607; active = well fitted activation curve with a large enough effect in the main read-out, with a control signal flat, not every such curve was filed as active; note: % of control where 0% means no effect). The settings on record: HEK293 ACTOne CNG channel cells, membrane potential fluorescence; series mostly up to 22.9 µM. Put shortly: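 HEK293 ACTOne cells with CNG channel (1000/well), endogenous PDE4; membrane potential dye, compounds up to 22.9 uM final. Fluorescence Ex 535/Em 590; RO 20-1724 (100 uM final) as reference.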
3',5'-cyclic-AMP phosphodiesterase 4B (Homo sapiens), sequence (Q07343 whole entry, looked up): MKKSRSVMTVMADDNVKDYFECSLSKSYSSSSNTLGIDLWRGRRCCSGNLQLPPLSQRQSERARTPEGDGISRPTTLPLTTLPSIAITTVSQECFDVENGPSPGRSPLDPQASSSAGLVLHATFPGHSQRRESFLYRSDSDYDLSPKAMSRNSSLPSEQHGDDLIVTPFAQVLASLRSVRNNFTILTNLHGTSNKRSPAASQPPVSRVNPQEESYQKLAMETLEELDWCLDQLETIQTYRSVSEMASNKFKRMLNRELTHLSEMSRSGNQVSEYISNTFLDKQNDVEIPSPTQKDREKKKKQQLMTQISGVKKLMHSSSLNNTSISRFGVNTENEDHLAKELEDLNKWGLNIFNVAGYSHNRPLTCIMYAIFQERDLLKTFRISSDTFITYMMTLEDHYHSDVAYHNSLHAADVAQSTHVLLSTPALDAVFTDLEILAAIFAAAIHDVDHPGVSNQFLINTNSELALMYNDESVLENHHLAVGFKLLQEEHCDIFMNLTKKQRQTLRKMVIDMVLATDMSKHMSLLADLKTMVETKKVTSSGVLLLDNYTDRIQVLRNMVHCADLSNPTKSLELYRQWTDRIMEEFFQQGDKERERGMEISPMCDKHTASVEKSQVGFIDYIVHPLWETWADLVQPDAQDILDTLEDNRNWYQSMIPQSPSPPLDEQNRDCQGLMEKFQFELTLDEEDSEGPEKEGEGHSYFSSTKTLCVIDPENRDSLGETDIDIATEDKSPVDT
In general terms: In qHTS, concentration-response curves come from the screen itself.

Assay [9] in a line: qHTS Assay for Lipid Storage Modulators (AID 1519; calls by dose curve). The settings on record: Drosophila S3 cells, BODIPY lipid droplet/cell ratio, laser cytometry, cells loaded with oleic acid; for activity change, negative = inhibition: at 25.7 µM (top of the series). In outline: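 Cells seeded at 5,000 per well were treated with compounds over a concentration series and loaded with oleic acid (400 uM, as added). Lipid droplet fluorescence (488 nm excitation, 500-530 nm channel) was read by laser-scanning cytometry and normalized to 20 uM Triacsin C.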

Assay [10] has as its target ATP-dependent 6-phosphofructokinase (Trypanosoma brucei brucei) (UniProt O15648). Kind of assay: qHTS Assay to Find Inhibitors of T. brucei phosphofructokinase: hit validation (AID 492961; active = well fitted curve in the direction sought with a large enough effect; an effect the other way counts as inactive or inconclusive). Particulars: T. brucei PFK, ADP-Glo luminescence; series mostly up to 24.3 µM. Put shortly:
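Percent activity derived from corrected luminescence, normalized between 0x and 1x enzyme controls, then fitted to concentration-response curves. Conditions: 1.25 nM PFK, 0.1 mM ATP, 0.5 mM F6P, 45 min RT.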

Assay [11] deals with Ubiquitin carboxyl-terminal hydrolase 1 (Homo sapiens) (UniProt O94782). In words: Inhibitors of USP1/UAF1: Pilot qHTS (AID 504865; active = well fitted curve in the direction sought with a large enough effect; an effect the other way counts as inactive or inconclusive;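 note: rhodamine fluorescence freed from ubiquitin-rhodamine substrate followed over time; top concentration of the series differs between compounds; % is set by controls: 0 for no effect and ±100 for the full control effect; nearly all actives have a fitted effect of over 35% in size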). Particulars: purified USP1/UAF1, Ub-rhodamine cleavage fluorescence; series mostly up to 54.9 µM. In outline:
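USP1/UAF1 complex at 1 nM preincubated 15 min at room temperature with compound, then Ub-Rho substrate added at 150 nM final. Fluorescence (480/540 nm) read kinetically in 50 mM HEPES pH 7.8, 0.5 mM EDTA, 1 mM TCEP, 0.1 mg/ml BSA, 0.01% Tween-20.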

Assay [12] deals with Luciferin 4-monooxygenase (Photinus pyralis) (UniProt P08659). In words: Biochemical firefly luciferase enzyme assay for NPC (AID 624030; active = well fitted curve in the direction sought with a large enough effect; an effect the other way counts as inactive or inconclusive;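 note: purified P. pyralis luciferase at 10 nM with luciferin and ATP substrate; 0% = DMSO and -100% = full luciferase inhibition by PTC124 control; nearly all actives have a fitted effect of over 70% in size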). The settings on record: purified P. pyralis luciferase, luminescence, 5 min; series mostly up to 58.6 µM. In outline: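 Counter-screen for direct inhibition of the luciferase enzyme by approved-drug library compounds, run at 10 nM enzyme in 50 mM Tris acetate (final). Luminescence was read within 5 min of enzyme-buffer addition and normalized to PTC124 versus DMSO (0%).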
Luciferin 4-monooxygenase (Photinus pyralis), sequence (P08659 whole entry, looked up): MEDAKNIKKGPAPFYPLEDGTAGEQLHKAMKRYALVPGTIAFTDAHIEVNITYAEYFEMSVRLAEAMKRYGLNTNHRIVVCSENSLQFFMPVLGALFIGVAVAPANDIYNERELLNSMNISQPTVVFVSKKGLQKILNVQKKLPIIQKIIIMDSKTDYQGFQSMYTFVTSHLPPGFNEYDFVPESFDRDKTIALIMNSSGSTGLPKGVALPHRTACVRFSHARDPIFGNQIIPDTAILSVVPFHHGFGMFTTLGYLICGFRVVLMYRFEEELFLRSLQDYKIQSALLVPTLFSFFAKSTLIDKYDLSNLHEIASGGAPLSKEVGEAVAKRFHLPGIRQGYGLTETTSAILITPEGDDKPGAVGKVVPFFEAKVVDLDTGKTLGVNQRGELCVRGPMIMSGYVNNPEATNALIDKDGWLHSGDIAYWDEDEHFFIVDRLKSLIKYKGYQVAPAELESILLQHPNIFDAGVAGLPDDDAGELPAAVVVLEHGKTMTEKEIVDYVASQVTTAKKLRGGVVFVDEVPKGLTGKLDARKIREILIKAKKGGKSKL

Assay [13] can be described thus: qHTS profiling for inhibitors of Plasmodium falciparum proliferation (AID 504749; active = well fitted curve in the direction sought with a large enough effect; an effect the other way counts as inactive or inconclusive;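 note: 0% = DMSO vehicle and full inhibition = artemisinin control; nearly all actives have a fitted effect of over 60% in size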). Particulars: P. falciparum in erythrocytes, SYBR Green DNA, 72 h, at 28.7 µM (top of the series). Put shortly:
(§1)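 Quantitative HTS: compounds pinned into medium, infected erythrocytes added (0.3% parasitemia, 2.5% hematocrit), 72 h culture at 37 C under 5% CO2. Saponin/Triton lysis with SYBR Green I, overnight RT, then fluorescence read.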

A further assay deals with AS120. The assay is described as above. Particulars: P. falciparum in erythrocytes, SYBR Green DNA, 72 h; series mostly up to 28.7 µM. In outline:
as §1

In the next assay the test system is CP201. The assay is described as above. Particulars: P. falciparum in erythrocytes, SYBR Green DNA, 72 h; series mostly up to 12.8 µM. Put shortly: as §1
Another assay concerns CP238. The assay is described as above. The settings on record: P. falciparum in erythrocytes, SYBR Green DNA, 72 h; series mostly up to 12.8 µM. Put shortly:
as §1

The next assay has as its system CP262. The description is as above. The settings on record: P. falciparum in erythrocytes, SYBR Green DNA, 72 h; series mostly up to 12.8 µM. In outline:
as §1

A further assay relates to CP265. Described as above. Particulars: P. falciparum in erythrocytes, SYBR Green DNA, 72 h; series mostly up to 12.8 µM. In outline: as §1
Another assay has as its system FAB9. The description is as above. Particulars: P. falciparum in erythrocytes, SYBR Green DNA, 72 h; series mostly up to 12.8 µM. Put shortly: as §1
The test system of a further assay is JCK. The description is as above. Particulars: P. falciparum in erythrocytes, SYBR Green DNA, 72 h; series mostly up to 12.8 µM. In outline:
as §1

The mark [14] stands for this setting: measured here: cell count channel max response.
[15] abbreviates: measured here: lipid channel max response.

Molecules are shown by their SMILES. Several values for one entry are separate records, joined by “and”; a condition that tells them apart may be missing. Identical values can stand only once. Results filed as inconclusive are left out. Activity calls are given as the source filed them. Unless noted, calls come from the whole dose curve; as a rule, active = well fitted curve in either direction with a large enough effect (not every such curve was filed as active); inconclusive = small, poorly fitted or top-dose-only effect, or another doubt; inactive = flat fitted curve, though single readings scatter. A value given as a limit tells only on which side of the number the result lay.

Ubiquitin carboxyl-terminal hydrolase 1 (Homo sapiens), sequence (O94782 whole entry, looked up): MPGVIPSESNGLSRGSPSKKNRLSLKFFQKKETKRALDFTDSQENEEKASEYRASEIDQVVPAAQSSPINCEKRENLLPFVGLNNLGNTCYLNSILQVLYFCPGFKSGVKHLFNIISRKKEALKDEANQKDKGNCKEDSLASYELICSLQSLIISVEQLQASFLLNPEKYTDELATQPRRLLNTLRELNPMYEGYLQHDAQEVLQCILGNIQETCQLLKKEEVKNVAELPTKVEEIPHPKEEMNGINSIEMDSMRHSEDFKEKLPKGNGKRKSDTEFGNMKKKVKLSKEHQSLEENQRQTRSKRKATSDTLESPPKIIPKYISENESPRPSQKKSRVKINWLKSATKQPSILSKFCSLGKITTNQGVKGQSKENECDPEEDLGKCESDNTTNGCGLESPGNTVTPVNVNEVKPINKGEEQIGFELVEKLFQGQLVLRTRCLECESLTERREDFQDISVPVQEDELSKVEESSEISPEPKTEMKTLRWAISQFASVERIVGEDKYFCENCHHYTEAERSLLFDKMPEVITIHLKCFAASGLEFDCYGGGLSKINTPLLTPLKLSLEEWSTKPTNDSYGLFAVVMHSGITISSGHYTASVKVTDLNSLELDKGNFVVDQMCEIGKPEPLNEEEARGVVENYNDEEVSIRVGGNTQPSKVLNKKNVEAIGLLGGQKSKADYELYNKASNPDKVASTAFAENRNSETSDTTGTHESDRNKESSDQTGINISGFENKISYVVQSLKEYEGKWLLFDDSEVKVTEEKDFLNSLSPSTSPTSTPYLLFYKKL
ATP-dependent 6-phosphofructokinase (Trypanosoma brucei brucei), sequence (O15648 whole entry, looked up): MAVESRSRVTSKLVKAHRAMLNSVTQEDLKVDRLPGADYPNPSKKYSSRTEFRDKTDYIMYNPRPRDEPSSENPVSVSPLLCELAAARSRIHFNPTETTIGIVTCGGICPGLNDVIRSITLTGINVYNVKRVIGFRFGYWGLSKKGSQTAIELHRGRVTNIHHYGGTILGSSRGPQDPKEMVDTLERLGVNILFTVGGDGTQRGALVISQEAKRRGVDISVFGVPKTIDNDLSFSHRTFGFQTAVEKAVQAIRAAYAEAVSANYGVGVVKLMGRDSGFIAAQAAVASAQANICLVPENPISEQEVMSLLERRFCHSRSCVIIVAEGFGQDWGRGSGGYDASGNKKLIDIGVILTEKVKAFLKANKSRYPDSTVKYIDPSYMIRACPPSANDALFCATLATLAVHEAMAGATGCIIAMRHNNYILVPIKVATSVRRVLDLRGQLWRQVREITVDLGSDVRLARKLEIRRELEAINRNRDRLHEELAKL

`CCCN[C@@H](C)C(=O)Nc1ccccc1C`: the activity change, negative = inhibition in assay [1] (at 17.2 µM (top of the series)) is -5.22% (inactive); in assay [1] (at 38 µM (top of the series)), 7.83% (inactive); in assay [3] (at 17.2 µM (top of the series)), -7.99% (inactive); in [3] (at 38 µM (top of the series)), 0.91% (inactive); in assay [9] it was -0.0308% (inactive). The Potency result (in [2]; in [7]; in assay [8]; in assay [11]; with AS120; in the assay on CP201) was “inactive” throughout. In addition, the Potency result with CP238, with CP262, with CP265, in the assay with FAB9 and in the assay on JCK was “inactive” in each case. The activity, negative = inhibition in assay [4] (at 17.2 µM (top of the series)) is -2.53% (inactive); in assay [4] (at 38 µM (top of the series)) it was -11.1% (inactive); in assay [13] (parasite line A), 7.59% (inactive); in assay [13] (parasite line B), 9.71% (inactive). In addition, the Potency in assay [5] is > 46 µM (inactive) and > 20.6 µM (inactive); in assay [6], > 46 µM (inactive) and > 20.6 µM (inactive). For the same compound, the max response in assay [9] (setting [14]) was 11.7%; in assay [9] (setting [15]), 11.2%. The outcome in assay [10] and in assay [12] was inactive.

For the compound `CC(=O)OCC1=C(C(=O)O)N2C(=O)[C@@H](NC(=O)Cc3cccs3)[C@@H]2SC1`, the activity change, negative = inhibition was 7.41% (inactive) in [1] (at 17.2 µM (top of the series)); -2.48% (inactive) in assay [1] (at 38 µM (top of the series)); -11.2% (inactive) in assay [3] (at 17.2 µM (top of the series)); 3.89% (inactive) in assay [3] (at 38 µM (top of the series)); -1.63% (inactive) in assay [9]. The Potency entry in assay [2], in assay [7] and in assay [8] was “inactive” in each case. Moreover, the activity, negative = inhibition in assay [4] (at 17.2 µM (top of the series)) was -1.09% (inactive); in assay [4] (at 38 µM (top of the series)), -3.08% (inactive). Besides, the Potency was > 46 µM (inactive) and > 20.6 µM (inactive) in assay [5]; > 46 µM (inactive) and > 20.6 µM (inactive) in [6]. The results for the max response in [9] (setting [14]) and in assay [9] (setting [15]) were -17.3% and -18.6%, respectively.

Consider `CC[C@]1(C)CC(=O)NC1=O`, for which the activity change, negative = inhibition in [1] (at 17.2 µM (top of the series)) was 1.25% (inactive); in assay [1] (at 38 µM (top of the series)), 0.0779% (inactive); in assay [3] (at 17.2 µM (top of the series)), 5.72% (inactive); in assay [3] (at 38 µM (top of the series)) it was 0.552% (inactive); in assay [9], 0.986% (inactive). Further, the Potency result (in assay [2]; in assay [7]; in assay [8]; in assay [11]; with AS120; in the assay with CP201) was “inactive” each time. The Potency result in the assay on CP238, in the assay on CP262, in the assay with CP265, in the assay with FAB9 and in the assay on JCK was “inactive” throughout. Further, the activity, negative = inhibition in assay [4] (at 17.2 µM (top of the series)) was 2.02% (inactive); in assay [4] (at 38 µM (top of the series)) it was 10.7% (inactive); in [13] (parasite line A), 10.6% (inactive); in assay [13] (parasite line B), 5.48% (inactive). The Potency in assay [5] is > 46 µM (inactive) and > 20.6 µM (inactive); in [6] it was > 46 µM (inactive) and > 20.6 µM (inactive). In addition, the results for the max response in [9] (setting [14]) and in assay [9] (setting [15]) were 2.27% and 7.01%, respectively. Moreover, the compound was called inactive in [10] and in assay [12].

For `CN1Cc2c(N)cccc2[C@H](c2ccccc2)C1`, the activity change, negative = inhibition in [1] (at 17.2 µM (top of the series)) is -6.53% (inactive); in assay [1] (at 38 µM (top of the series)), -7.55% (inactive); in assay [3] (at 17.2 µM (top of the series)), -6.69% (inactive); in [3] (at 38 µM (top of the series)), -5.66% (inactive); in assay [9] it was 1.09% (inactive). Besides, the Potency is 31.6 µM (active) and 6.31 µM (active) in assay [2]; > 46 µM (inactive) and > 20.6 µM (inactive) in assay [5]; > 46 µM (inactive) and > 20.6 µM (inactive) in assay [6]. For the same compound, the Potency result in assay [7], in [8] and in assay [11] was “inactive” in each case. Also, the max response in [9] (setting [14]) was -0.662%; in [9] (setting [15]), 0.613%.

As to `C=CCc1ccccc1OC[C@H](O)CNC(C)C`, the activity change, negative = inhibition in assay [1] (at 17.2 µM (top of the series)) is 12.5% (inactive); in [1] (at 38 µM (top of the series)) it was 11.9% (inactive); in assay [3] (at 17.2 µM (top of the series)), -2.1% (inactive); in assay [3] (at 38 µM (top of the series)), -5.09% (inactive); in assay [9], 0.0029% (inactive). Moreover, the Potency in assay [2] was 7.94 µM (active) and 3.16 µM (active). In addition, the activity, negative = inhibition in [4] (at 7.69 µM (top of the series) unless noted) was 5.89% [at 17.2 µM] (inactive). Also, the Potency result in assay [7], in assay [8] and in assay [11] was “inactive” each time. The max response is -4% in [9] (setting [14]) and -3.45% in assay [9] (setting [15]).

Source of the values: PubChem BioAssay (NCATS).
